Most compounds without a hit are left out; they make up all but 10% or so of the library.
FLuc inh: inhibitors of firefly (Photinus pyralis) luciferase. P08659. purified P. pyralis luciferase, luminescence, biochemical. Potency, µM (doses to about 115 µM), most hits filed as inhibitors. actives 2.5% (n = 76,000); further: on the % scale 0 is the no-effect control and ±100 the full control effect; nearly all actives have a fitted effect of over 65% in size
Target sequence (P08659 whole entry, looked up): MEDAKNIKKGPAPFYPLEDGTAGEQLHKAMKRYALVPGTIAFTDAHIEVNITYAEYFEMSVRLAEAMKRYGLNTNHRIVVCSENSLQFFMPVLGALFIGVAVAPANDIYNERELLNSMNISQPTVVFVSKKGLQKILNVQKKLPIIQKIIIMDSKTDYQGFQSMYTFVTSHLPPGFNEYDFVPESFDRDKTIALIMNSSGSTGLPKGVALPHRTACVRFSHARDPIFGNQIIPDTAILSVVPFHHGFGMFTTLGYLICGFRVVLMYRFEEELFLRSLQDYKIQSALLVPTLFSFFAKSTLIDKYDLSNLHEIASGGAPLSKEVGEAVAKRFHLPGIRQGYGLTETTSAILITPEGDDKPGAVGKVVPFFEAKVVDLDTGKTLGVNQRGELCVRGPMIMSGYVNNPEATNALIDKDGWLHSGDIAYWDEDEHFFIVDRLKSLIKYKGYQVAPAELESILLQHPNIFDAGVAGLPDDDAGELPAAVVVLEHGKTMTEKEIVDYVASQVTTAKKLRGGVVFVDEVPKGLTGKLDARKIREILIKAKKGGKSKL
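Luminescence read by CCD imager after adding enzyme (10nM final) to wells holding compound, titrated in qHTS. Substrates 10uM each D-luciferin and ATP; buffer 50mM Tris acetate pH 7.5, 10mM Mg acetate, Tween-20, BSA.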
GPT2 inhibitor: inhibitors of human GPT2 alanine aminotransferase | Q8TD30 | Recombinant GPT2, coupled pyruvate oxidase/HRP Amplex Red fluorescence | Potency, µM (titrated, usually from 57.7 µM), for the others: at the highest dose activity change, negative = inhibition, actives largely listed as inhibitors | actives 0.25% (n = 100,000) | AID 1671188; further: on the % scale 0 is the no-effect control and ±100 the full control effect; nearly all actives have a fitted effect of over 60% in size
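Fluorescence of coupled pyruvate oxidase/HRP/Amplex Red system (50uM Amplex, 30 min, dark) reports pyruvate formed by GPT2. Enzyme reaction: 10ng/uL GPT2, 2mM L-alanine, 250uM a-KG, 30 min room temperature, pH 7.5; 50uM AOA control.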
HEK cytotox: kills HEK 293 cells; HEK 293 viability, ATP luminescence (CellTiter-Glo), 48-72 h; Potency, µM (series often up to 115 µM), without a hit: at the highest dose activity change, negative = cytotoxicity, most hits filed as inhibitors; actives 6.6% (n = 94,000); further: on the % scale 0 is the no-effect control and ±100 the full control effect; nearly all actives have a fitted effect of over 60% in size
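HEK 293 seeded at 250 cells/well receive compound via pintool. After 48 or 72 hr at 37 degree Celsius, 5% CO2 and 95% humidity, CellTiter-Glo is dispensed and luminescence read following 10 min at room temperature.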
NIH3T3 tox: kills NIH 3T3 cells | actives 4.3% (n = 94,000) | NIH 3T3 viability, CellTiter-Glo ATP luminescence, 48-72 h | AID 1345082 | Potency, µM (top dose mostly 96.7 µM), without a hit: at the top dose activity change, negative = cytotoxicity, usual class: inhibitors; further: on the % scale 0 is the no-effect control and ±100 the full control effect; nearly all actives have a fitted effect of over 55% in size
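Cytotoxicity was measured by CellTiter-Glo ATP luminescence after 48 or 72 h compound exposure at 37 °C. Mouse NIH 3T3 fibroblasts were seeded at 400 cells/well and dosed by 23 nL pin transfer.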
hNpr1 antagonist: blocks ANP-stimulated signaling of human Npr1 receptor | P16066 | HEK293 hNpr1 GloSensor cGMP, ANP-stimulated luminescence | Potency, µM (titrated, usually from 46.3 µM), for the others: at the top dose activity change, negative = inhibition, most hits filed as inhibitors | actives 1.6% (n = 76,000) | AID 1347048; calls by dose curve; further: on the % scale 0 is the no-effect control and ±100 the full control effect; nearly all actives have a fitted effect of over 60% in size
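HEK293 cells stably expressing human Npr1 and cGMP GloSensor pGS-40F, loaded 2 h with 2% GloSensor reagent, given compound 30 min at room temperature. Luminescence read before and 20 min after 0.1 nM hNppA.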
Npr1 antag conf: hNpr1 antagonism, confirmation assay. actives 76% (n = 1,400). HEK293 hNpr1 cGMP GloSensor luminescence, ANP-stimulated. Potency, µM (top dose mostly 57.6 µM), inactives show at the highest dose activity change, negative = inhibition, hits mostly inhibitors. AID 1347044. shares compounds with hNpr1 antagonist; calls by dose curve; further: nearly all actives have a fitted effect of over 70% in size
Npr2 selectivity: selectivity test of Npr1 antagonists against human Npr2; AID 1347046; shares compounds with hNpr1 antagonist; Potency, µM (highest dose often 57.6 µM), inactives show at the highest dose activity change, negative = inhibition, hits mostly inhibitors; HEK293 hNpr2 GloSensor cGMP luminescence, CNP-stimulated; actives 67% (n = 1,400); calls by dose curve; further: nearly all actives have a fitted effect of over 70% in size
FLuc counter: inhibits firefly luciferase, false Npr1 antagonist flag. shares compounds with hNpr1 antagonist. purified FLuc enzyme, luminescence, Km substrate. Potency, µM (doses to about 57.6 µM), for the others: at the highest dose activity change, negative = inhibition, hits mostly inhibitors. actives 0.7% (n = 1,400). AID 1347047; further: 0% is about no effect
GloSensor ctrl: reduces cGMP signal in GloSensor control cells | shares compounds with hNpr1 antagonist | HEK293 GloSensor cGMP, SNP-stimulated, luminescence | Potency, µM (top dose mostly 57.6 µM), for the others: at the highest dose activity change, negative = inhibition, actives largely listed as inhibitors | actives 69% (n = 1,400) | AID 1347051; calls by dose curve; further: on the % scale 0 is the no-effect control and ±100 the full control effect; nearly all actives have a fitted effect of over 70% in size
Active calls of the source: *; i = inactive; u = inconclusive; x = not tested or not shown; [ ] = dose if it differs, or a comment. Unless noted, the call rests on the fitted dose curve; in most records, active means well fitted curve in the direction sought with a large enough effect; inconclusive means small, poorly fitted or top-dose-only effect, or another doubt; inactive means no such curve, though single readings can be large; an effect the other way counts as inactive or inconclusive. Potency means the concentration at half of the fitted maximal effect.

SMILES	FLuc inh	GPT2 inhibitor	HEK cytotox	NIH3T3 tox	hNpr1 antagonist	Npr1 antag conf	Npr2 selectivity	FLuc counter	GloSensor ctrl
O=C1NCc2ccccc2CC12CCCN(CC1CC=CCC1)C2 (stereo not given)	x	-6%	-3%	i	x	-21%	-14%	1%	6%
CC(C)NC(=O)c1ccc2oc(-c3cccnc3Cl)nc2c1	x	-2%	-20%	-13%	x	x	x	x	x
O=C(C1CC1)N1CCCN(c2nc3ncccc3o2)CC1	u	i	-6%[172 µM]	-10%[138 µM]	0%[70.6 µM]	x	x	x	x
O=C(c1cccc(F)c1)N1CCN(c2cc(-c3ccc(Cl)cc3)[nH]n2)CC1	i	-1%	u	u	u	24µM*	u	-5%	u
O=C(Nc1cccc(Br)c1)C1CCN(c2cc(C(F)(F)F)ncn2)CC1	i	i	45µM*	u	11µM*	22µM*	22µM*	-1%	24µM*
COc1ccc(-c2cccc(C(=O)N3CCN(C(=O)C4CCCC4)CC3)c2)nn1	x	x	-20%	-19%	x	x	x	x	x
O=c1c2nc(NCc3cccs3)ccc2ncn1Cc1ccccc1	i	1%[88.5 µM]	u	u	3%[70.6 µM]	x	x	x	x
COc1cccc(CN2CCC(Oc3ccccc3-c3nc(-c4ccncc4)no3)C2)c1 (stereo not given)	i	1%	u	25µM*	u	u	u	u	0%
Cn1ccc(NC(=O)c2ccc3c(c2)NC(C)(CCCCc2ccccc2)CO3)n1 (stereo not given)	i	i	45µM*	40µM*	10µM*	14µM*	20µM*	1%[86.2 µM]	13µM*
CN(C)c1ccc(C(=O)NCC2CCN(c3cc(-c4ccccc4)[nH]n3)CC2)cc1	u	-25%	u	u	-10%	x	x	x	x
COc1ccc(C)cc1NC(=O)c1ccc2c(c1)C(O)CCCCCN2C (stereo not given)	i	i	u	u	-17%	x	x	x	x
CCN1CCN(c2ccc3nnc(C4CCC4)n3n2)CC1	i	-7%	-2%	-15%	0%	x	x	x	x
COc1ccc(NC(=O)c2c(C)oc3ccn(Cc4cccc(F)c4)c(=O)c23)c(OC)c1	i	i	u	u	-9%	x	x	x	x
COc1ccccc1NC(=O)Cn1c(N2CCc3ccccc3C2)nc(C)cc1=O	i	i	u	u	-23%	-23%	-14%	-3%	-10%
CCOc1ccc(NC(C)=O)cc1	x	i	x	x	x	x	x	x	x
O=C(NCc1ccc(F)c(Cl)c1)c1cc2n(n1)CC(c1ccc(Cl)cc1)OC2 (stereo not given)	i	-16%	35µM*	u	u	u	-28%	3%	u
CC1=C[C@@H](CNS(=O)(=O)c2cccc(C#N)c2)[C@H](C(C)C)C[C@H]1CC(=O)NCc1cccnc1	i	u	-9%	-6%	-3%	x	x	x	x
CCOc1ccc(C(=O)N2CCCN(c3cc(-c4ccc(Cl)cc4)[nH]n3)CC2)cc1	i	i	40µM*	u	u	19µM*	22µM*	4%	17µM*
N#Cc1ccc([S+](=O)([O-])N2CCC3(CC2)OCCN(CC2CC2)C3=O)cc1	i	-4%[88.5 µM]	-22%[172 µM]	u	18µM*	31µM*	u	5%[86.2 µM]	28µM*
O=C(NCCN[S+](=O)([O-])c1ccccc1)c1ccc(-c2cncnc2)cc1	x	x	-29%	u	x	x	x	x	x
Cc1noc(C)c1-c1cc(-c2ccncc2)cn2cncc12	i	1%[88.5 µM]	u	u	2%[70.6 µM]	x	x	x	x
Cc1nnc(CCNC(=O)[C@H]2CNC[C@@H](C(=O)N3CCCC3)C2)s1	i	i	0%	-2%	-2%	x	x	x	x
Cc1cccc(CC(=O)N2CCc3c2ccc(-c2cn(C)c4ncnc(N)c24)c3F)n1	x	i	x	x	x	x	x	x	x
Cc1ccc(C2Cn3nnc(-c4nc(C5CCCCC5)no4)c3CO2)c(C)c1 (stereo not given)	i	-13%	u	-30%	u	14µM*	14µM*	-1%	1%
COc1ccc(CN2CCOc3nc(-c4cccc(C(F)(F)F)c4)ncc3C2=O)cc1	i	-5%[88.5 µM]	u	u	32µM*	35µM*	35µM*	-6%[86.2 µM]	40µM*
SMILES	FLuc inh	GPT2 inhibitor	HEK cytotox	NIH3T3 tox	hNpr1 antagonist	Npr1 antag conf	Npr2 selectivity	FLuc counter	GloSensor ctrl
CC(C)(C)c1ccc(-c2cc(C[C@H]3CNCC[C@H]3CC(=O)O)no2)cc1	u	-3%[88.5 µM]	u	-28%[138 µM]	2%[70.6 µM]	x	x	x	x
COc1ccc(NC(=O)C2CCN(C(=O)c3ncn4c3COC(c3ccc(F)cc3)C4)CC2)cc1F (stereo not given)	u	i	-8%	0%	-2%	x	x	x	x
CCCc1ccc(S(=O)(=O)NC2CCN(c3ccc(=O)n(CC4CC4)n3)CC2)cc1	i	u	u	u	10µM*	12µM*	15µM*	-1%	14µM*
O=C(c1ccccc1F)N1CCN(C(=O)c2nnn3c2COC(c2ccc(Cl)cc2)C3)CC1 (stereo not given)	i	2%	u	u	14µM*	27µM*	u	2%	u
Cn1nccc1-c1ncc2c(n1)OCCN(Cc1ccc(F)cc1F)C2=O	i	4%[88.5 µM]	u	u	35µM*	35µM*	35µM*	5%[86.2 µM]	40µM*
c1ccc(CNC[C@H]2Cn3c(-c4ccccc4)cnc3CO2)cc1	i	-36%[88.5 µM]	u	-35%[174 µM]	-13%[70.6 µM]	x	x	x	x

Screening results deposited in PubChem by National Center for Advancing Translational Sciences (NCATS).
